A selection: hits, their analogues and other compounds. The true share with any hit is near 1.6%.
KCNQ2 block = KCNQ2 (rat) channel inhibition. O88943. CHO-K1 KCNQ2, FluxOR thallium flux, 20 min; active compounds read low. B-score at 10 µM. 310,000 tested, 1.1% active. AID 2156;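 active = fluorescence ratio B-score at most minus 3 library SDs, with starting brightness B-score within 2 library SDs, cut at about -5.5 in these data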
KCNQ2 pot = enhances the rat KCNQ2 potassium channel; 310,000 tested, 0.54% active; AID 2239; B-score at 10 µM; O88943; CHO-K1 KCNQ2, FluxOR thallium flux fluorescence; active compounds read high;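 active = fluorescence ratio B-score at least 3 SD of library B-scores, with initial fluorescence B-score within 3 of them, cut at about 5.3 in these data; same plate scores as AID 2156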;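 also: B-score of peak minus minimum over baseline fluorescence ratio after K+ and Tl+ stimulus; positive B-score means potentiation of KCNQ2 with more thallium influx and brighter signal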
Kir21 conf inh = confirmation of mouse Kir2.1 potassium channel inhibitors | Kir2.1-expressing cells, FluxOR thallium flux fluorescence; active compounds read low | AID 2032 | 2,300 tested, 41% active | Tl flux remaining, % of negative control (active compounds read low), % at 10 µM | shares compounds with KCNQ2 pot;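 active = Primary-screen hit whose thallium flux fell at least 3 control SD below untreated wells in both duplicates, with normal baseline fluorescence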
Target sequence (P35561 whole entry, looked up): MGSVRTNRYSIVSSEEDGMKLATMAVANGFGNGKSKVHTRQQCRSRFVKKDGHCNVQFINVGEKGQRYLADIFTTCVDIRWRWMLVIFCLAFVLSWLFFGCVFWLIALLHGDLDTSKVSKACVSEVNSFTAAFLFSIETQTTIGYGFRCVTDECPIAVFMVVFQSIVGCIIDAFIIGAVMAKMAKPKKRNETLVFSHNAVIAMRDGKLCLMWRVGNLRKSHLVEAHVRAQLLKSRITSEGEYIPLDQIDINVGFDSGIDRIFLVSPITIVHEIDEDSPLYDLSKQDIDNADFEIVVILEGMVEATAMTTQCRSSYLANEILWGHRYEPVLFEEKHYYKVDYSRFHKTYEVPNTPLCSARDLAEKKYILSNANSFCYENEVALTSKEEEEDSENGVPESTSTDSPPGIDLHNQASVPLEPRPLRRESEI
HEK293 Tl flux = alters thallium flux in parental HEK293 cells, Kir2.1 counter-screen; shares compounds with KCNQ2 pot; FluxOR thallium flux fluorescence; 0% = unstimulated blank wells; FluxOR signal as % of negative control (100 = no effect), % at 10 µM; 2,300 tested, 19% active;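 active = dye signal at least 3 control SD above or below untreated wells in both duplicates, raw fluorescence within 3, either direction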;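 also: percent is based on the flux ratio of peak minus minimum fluorescence over baseline F0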
CHO-K1 Tl ctr = alters thallium flux in parental CHO-K1 cells, KCNQ2 counter-screen; shares compounds with KCNQ2 pot; FluxOR thallium flux fluorescence; zero = vehicle mean+3SD, 100% = vehicle-minus-blank window; activity increase over 3SD of controls, % at 10 µM; 1,200 tested, 43% active; AID 2282;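 active = signal rise of at least 3 SD above the untreated control mean, in both duplicate wells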;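 also: counter screen of KCNQ2 potentiator hits so any rise reflects channel-independent effects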
KCNQ1 pot spec = tests whether KCNQ2 potentiators also act on human KCNQ1; shares compounds with KCNQ2 pot; CHO KCNQ1 stable, FluxOR thallium flux fluorescence; beyond 3SD, as % of vehicle-control signal; activation over 3SD threshold, % at 10 µM; 1,200 tested, 28% active; AID 2283;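 active = fluorescence ratio rise of at least 3 SD of vehicle wells above their mean, in both replicate wells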
KCNQ2 pot conf = rat KCNQ2 channel potentiator confirmation | shares compounds with KCNQ2 pot | CHO-KCNQ2 cells, FluxOR thallium flux fluorescence | potentiation, less the hit threshold, % at 10 µM | 1,200 tested, 68% active | AID 2287;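 active = fluorescence ratio rising 3 SD or more over the vehicle control mean in both replicates, plus primary screen hit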;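 also: peak minus minimum thallium fluorescence divided by baseline after K/Tl stimulus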
Kir2-1 sel = tests whether KCNQ2 potentiators also affect mouse Kir2.1; AID 2345; 1,200 tested, 2% active; shares compounds with KCNQ2 pot; activity over 3SD threshold, % at 10 µM; HEK293 Kir2.1, FluxOR thallium flux fluorescence;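 active = fluorescence ratio rise of at least 3 SD above the vehicle-control mean, seen in both replicates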
KCNQ2 W236L pot = potentiates the retigabine-insensitive rat KCNQ2 W236L mutant channel; shares compounds with KCNQ2 pot; CHO KCNQ2-W236L, automated patch clamp current; current increase over 3SD of negative controls (%), active compounds read high, % at 25 µM; 940 tested, 10% active;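 active = current increase at least 3 SD of the untreated controls above them in both duplicate recordings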
Each line names hits and unclear results; the compound was inactive in the other large screens (follow-up assays come after a bar, where shown).

Cc1ccccc1NC(=S)NC(=O)c1cc(-c2ccccc2)nc2ccccc12	KCNQ2 pot 6.2 | Kir21 conf inh inactive | HEK293 Tl flux inactive | CHO-K1 Tl ctr inactive | KCNQ1 pot spec 8.8 | KCNQ2 pot conf inactive | Kir2-1 sel inactive
C=CCn1c(=S)[nH]c2sc3c(c2c1=O)CCCC3	KCNQ2 pot 11 | Kir21 conf inh inactive | HEK293 Tl flux 298% | CHO-K1 Tl ctr inactive | KCNQ1 pot spec inactive | KCNQ2 pot conf 63 | Kir2-1 sel inactive | KCNQ2 W236L pot inactive
COc1cc(-c2nc(-c3ccccc3)c(-c3cccs3)[nH]2)cc(OC)c1OC	none (no result: KCNQ2 pot)
COc1ccc(CCNCC(O)c2ccccc2)cc1 (configuration not stated)	none
COc1ccc(OC)c(-c2csc(N(Cc3ccco3)C(=O)c3cccs3)n2)c1	none (no result: KCNQ2 pot)
COc1ccccc1C(=O)N(Cc1ccc(Cl)cc1)C1CCS(=O)(=O)C1 (configuration not stated)	none (no result: KCNQ2 pot)
CCCC(C1=C(O)CC(C)(C)CC1=O)C1C(=O)CC(C)(C)CC1=O (configuration not stated)	none (no result: KCNQ2 pot)
Cc1nc2ccc(NC(=O)c3cccc(S(=O)(=O)N(C)c4ccccc4)c3)cc2s1	none (no result: KCNQ2 pot)
O=C(C1CCN(S(=O)(=O)c2ccccc2)CC1)N1CCCCC1	none
CN(C)/C=C(\C#N)C(=O)c1cccc(Oc2ccc(Br)cc2)c1	none (no result: KCNQ2 pot)
COc1ccccc1NC(=O)Cc1ccc(-c2ccccc2)cc1	none (no result: KCNQ2 pot)
N#C/C(N=Nc1ccccc1O)=N\Nc1ccccc1O	none
Cc1ccc2nc(-c3cccc(Br)c3)cc(C(=O)NCC3CCCO3)c2c1 (configuration not stated)	none (no result: KCNQ2 pot)
CCN(c1ccc(NC(=O)c2ccc(Cl)nc2)cc1)C(C)C	none (no result: KCNQ2 pot)
CC(C)[C@H]1C(=O)Nc2ccccc2N1C(=O)N[C@@H](Cc1ccccc1)C(=O)N[C@@H](C(=O)O)c1ccccc1	none (no result: KCNQ2 pot)
C#CC(CO)N(CCN(Cc1ccccc1)C(C#C)CO)Cc1ccccc1 (configuration not stated)	none (no result: KCNQ2 pot) | Kir21 conf inh 62% | HEK293 Tl flux inactive
OC(CNCc1ccccc1)COc1ccccc1 (configuration not stated)	none (no result: KCNQ2 pot)
CCCCN(CCCC)c1ccc(C(=O)c2ccccc2C(=O)O)c(O)c1	KCNQ2 pot 8.9 | Kir21 conf inh inactive | HEK293 Tl flux inactive | CHO-K1 Tl ctr inactive | KCNQ1 pot spec inactive | KCNQ2 pot conf inactive | Kir2-1 sel inactive | KCNQ2 W236L pot inactive
CC(=O)Nc1ccc(/C=N/N2C(=O)NC(C)(c3ccc(OC(F)F)cc3)C2=O)cc1 (configuration not stated)	KCNQ2 pot 18.3 | Kir21 conf inh inactive | HEK293 Tl flux inactive | CHO-K1 Tl ctr inactive | KCNQ1 pot spec 11.4 | KCNQ2 pot conf 24.1 | Kir2-1 sel inactive | KCNQ2 W236L pot inactive
CC1(C)Oc2ccc(C(=O)NC3CCCCC3)cc2N(CC#N)C1=O	none
O=C(NN1CC(C(=O)OCc2ccc(Br)cc2)CC1=O)c1ccccc1 (configuration not stated)	KCNQ2 pot 9.73 | Kir21 conf inh inactive | HEK293 Tl flux inactive | CHO-K1 Tl ctr 12.8 | KCNQ1 pot spec inactive | KCNQ2 pot conf 55.4 | Kir2-1 sel inactive | KCNQ2 W236L pot 3.6%
CCN(CC)CCCN(C(=O)c1ccc(OC)cc1)c1nc(-c2ccc(OC)cc2)cs1	none | Kir21 conf inh 78% | HEK293 Tl flux inactive
Cc1ccc(NC(=O)CN(c2ccccc2)S(=O)(=O)N(C)C)cc1C	none (no result: KCNQ2 pot)
Cc1ccc(N=Nc2ccc(O)c3ncccc23)cc1	KCNQ2 pot 8.3 | Kir21 conf inh inactive | HEK293 Tl flux inactive | CHO-K1 Tl ctr inactive | KCNQ1 pot spec 27 | KCNQ2 pot conf 13 | Kir2-1 sel inactive | KCNQ2 W236L pot inactive
COc1cccc2c1cc1c(=O)n(CC(=O)NCc3ccccn3)nc(C)n12	none (no result: KCNQ2 pot)
COc1ccccc1N=Nc1ccc(O)c2ncccc12	KCNQ2 pot 6.7 | Kir21 conf inh inactive | HEK293 Tl flux inactive | CHO-K1 Tl ctr inactive | KCNQ1 pot spec inactive | KCNQ2 pot conf 1.5 | Kir2-1 sel inactive | KCNQ2 W236L pot inactive
NC(=O)c1nnn(-c2nonc2N)c1-c1ccc([N+](=O)[O-])cc1	none
O=C(Oc1ccccc1C(=O)Nc1ccccc1)c1ccc(Br)c([N+](=O)[O-])c1	none (no result: KCNQ2 pot)
CC(=O)N1NC(=Nc2ccccc2)SC1(C)C	none
CC(C)(C)c1ccc(OCCC(=O)NCC(c2cccs2)N2CCOCC2)cc1 (configuration not stated)	KCNQ2 pot 7 | CHO-K1 Tl ctr inactive | KCNQ1 pot spec 123 | KCNQ2 pot conf 19 | Kir2-1 sel inactive | KCNQ2 W236L pot inactive
CCCOCc1ccc(O)c2ncccc12	none
COc1ccccc1CNC(=O)c1cccnc1	none
CC(=O)c1c(C)[nH]c(C(=O)OCC(=O)N2CC(C)OC(C)C2)c1C (configuration not stated)	none
O=C(NN1CC(C(=O)OCc2ccc(Cl)cc2Cl)CC1=O)c1ccccc1 (configuration not stated)	KCNQ2 pot 19 | Kir21 conf inh inactive | HEK293 Tl flux inactive | CHO-K1 Tl ctr inactive | KCNQ1 pot spec 68 | KCNQ2 pot conf 74 | Kir2-1 sel inactive | KCNQ2 W236L pot inactive
O=[N+]([O-])c1c(NCCCO)cc(Sc2nc3ccccc3s2)c2nonc12	none (no result: KCNQ2 pot)
O=C(COc1ccc(Br)cc1)NC1CC1	none
O=C(Cn1ncc2c3ccccc3n(Cc3ccccc3)c2c1=O)N1CCN(c2ccccn2)CC1	KCNQ2 pot 7.5 | Kir21 conf inh inactive | HEK293 Tl flux inactive | CHO-K1 Tl ctr inactive | KCNQ1 pot spec 42 | KCNQ2 pot conf 20 | Kir2-1 sel inactive | KCNQ2 W236L pot inactive
O=C(OCCc1ccccc1)c1cc(O)c(O)c(O)c1	none (no result: KCNQ2 pot)
CC(NCc1ccccc1)c1ccccc1O (configuration not stated)	none (no result: KCNQ2 pot)
Cc1cc(C)cc(C(=O)NC(CC(N)=O)c2ccc(NCC3CC3)c([N+](=O)[O-])c2)c1 (configuration not stated)	none (no result: KCNQ2 pot)
COc1ccc(Nc2ncnc3ccc(C)cc23)cc1	none | Kir21 conf inh 52% | HEK293 Tl flux 168%
CS(=O)(=O)c1[nH]nc(-c2cccc(Cl)c2)c1C#N	none
O=C(Cc1cccc(C(F)(F)F)c1)Nc1ccccc1N1CCCC1	KCNQ2 pot 11 | Kir21 conf inh inactive | HEK293 Tl flux inactive | CHO-K1 Tl ctr inactive | KCNQ1 pot spec inactive | KCNQ2 pot conf 60 | Kir2-1 sel inactive | KCNQ2 W236L pot inactive
COCCNC(=O)/C(C#N)=C/c1cccc(/C=C(\C#N)C(=O)NCCOC)c1	KCNQ2 pot 9.31 | Kir21 conf inh inactive | HEK293 Tl flux inactive | CHO-K1 Tl ctr inactive | KCNQ1 pot spec 2.5 | KCNQ2 pot conf 1.3 | Kir2-1 sel inactive | KCNQ2 W236L pot 9.2%
Cc1ccc(-c2nnc(SCC(=O)Nc3ccccc3N3CCOCC3)o2)cc1	none (no result: KCNQ2 pot)

Source: PubChem (Johns Hopkins Ion Channel Center)
